A selection: hits, their analogues and other compounds. The true share with any hit is near 7.3%.
FLuc counter: inhibits or activates purified firefly luciferase, miR-21 counter-screen | 360,000 compounds, 6.9% hits | AID 588342 | purified FLuc, Km substrates, luminescence inhibition | Potency, µM (series often up to 57.5 µM), for the others: at the highest dose activity change, negative = inhibition, usual class: inhibitors | P08659;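 note: plate controls were vehicle for no effect and reference inhibitor for full effect; nearly all actives have a fitted effect of over 55% in size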
Target sequence (P08659 whole entry, looked up): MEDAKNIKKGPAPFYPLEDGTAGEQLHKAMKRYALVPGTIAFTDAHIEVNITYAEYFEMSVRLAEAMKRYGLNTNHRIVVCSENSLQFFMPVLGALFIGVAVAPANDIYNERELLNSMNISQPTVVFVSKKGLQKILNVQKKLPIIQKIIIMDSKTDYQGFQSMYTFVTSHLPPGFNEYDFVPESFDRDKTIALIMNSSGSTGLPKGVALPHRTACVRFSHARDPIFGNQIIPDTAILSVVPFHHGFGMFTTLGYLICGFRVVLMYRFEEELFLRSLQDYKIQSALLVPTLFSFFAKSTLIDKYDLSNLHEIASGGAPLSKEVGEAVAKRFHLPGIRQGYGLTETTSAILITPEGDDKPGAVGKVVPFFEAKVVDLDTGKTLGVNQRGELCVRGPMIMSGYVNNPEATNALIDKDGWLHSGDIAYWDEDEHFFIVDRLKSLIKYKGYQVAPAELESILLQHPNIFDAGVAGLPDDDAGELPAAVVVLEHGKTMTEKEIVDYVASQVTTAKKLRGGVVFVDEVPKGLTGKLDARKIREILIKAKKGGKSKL
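Purified P. pyralis luciferase, 10 nM final, with Km-level 10 uM D-luciferin and 10 uM ATP in 50 mM Tris acetate pH 7.5, 10 mM Mg acetate, 0.01% Tween-20, 0.05% BSA; 6-point qHTS titration about 60 µM downward; luminescence read.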
SMN2 splice up: increases expression of the SMN2 splice variant; Potency, µM (doses to about 46.1 µM), for the others: at the highest dose activity change, positive = activation, actives largely listed as activators; AID 1458; HEK293 SMN2-luciferase splicing reporter, luminescence, 30-36 h; 210,000 compounds, 2.8% hits; note: % of control where 0% means no effect; nearly all actives have a fitted effect of over 55% in size
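qHTS luciferase splicing reporter: luminescence rises when SMN2 exon 7 is included in transfected HEK293 cells. Compound exposure lasted 30-36 h at 37C, with 4.5 mM final sodium butyrate as control, followed by a ONE-Glo read.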
NPC1 promoter act: NPC1 promoter activation; Huh7 NPC1 promoter luciferase reporter, 24 h; Potency, µM (doses to about 9.22 µM), for the others: at the top dose activation, hits mostly activators; 320,000 compounds, 2.4% hits; AID 485313; note: % of control where 0% means no effect; nearly all actives have a fitted effect of over 60% in size
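NPC1 promoter–luciferase Huh7 cells; 24 h compound; luminescence.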
Rab9 prom act: activators of Rab9 promoter. Huh7 Rab9 promoter-luciferase reporter, luminescence, 24 h. Potency, µM (titrated, usually from 9.22 µM), for the others: top-dose activation, negative = inhibition, most hits filed as activators. 320,000 compounds, 2.8% hits. AID 485297; note: % of control where 0% means no effect; nearly all actives have a fitted effect of over 60% in size
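Huh7 cells stably carrying a Rab9 promoter-luciferase reporter, 1500 cells per well in OP-MEM I with 10% FBS, treated with compound 24 hours at 37C. Luciferase activity read by luminescence after 10 minutes with Amplite reagent.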
Luc counter: Kinase-Glo luciferase inhibition (counter-screen); Kinase-Glo luciferase, ATP luminescence, 8 min; Potency, µM (doses to about 38.3 µM), for inactives: at the top dose activity change, negative = inhibition, hits mostly inhibitors; 200,000 compounds, 0.28% hits; note: % is set by controls: 0 for no effect and ±100 for the full control effect; nearly all actives have a fitted effect of over 60% in size
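Recombinant Kinase-Glo luciferase, 10 uM ATP (linear range), luciferin; imidazole pH 7.2 / KCl / MgCl2 / Tween / BSA buffer; 8 min RT; luminescence.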
* = called active by the depositor; ? = inconclusive; . = no result shown. Calls come from the whole dose curve; as a rule, active = well fitted curve in the direction sought with a large enough effect; inconclusive = small, poorly fitted or top-dose-only effect, or another doubt; inactive = no such curve, though single readings can be large; an effect the other way counts as inactive or inconclusive. Potency is the fitted concentration of half-maximal effect.

SMILES	FLuc counter	SMN2 splice up	NPC1 promoter act	Rab9 prom act	Luc counter
CC1(C(=O)OCc2cc(=O)n3cc(Br)ccc3n2)CC1(Cl)Cl (centres undefined)	13.5µM*	?	3.16µM*	-27.2%	-2.1%
Cc1ccc(NC(=O)c2sc3nc(CCl)[nH]c(=O)c3c2C)c(C)c1	9.53µM*	?	22.2%	?	0.5%
COc1ccc(Cl)cc1NC(=O)C(C)N1Cc2ccccc2C1=O (centres undefined)	3.4%	.	.	.	.
COC(=O)c1ccc(C2c3c(oc4ccccc4c3=O)C(=O)N2c2nc(C)c(C(=O)OC)s2)cc1 (centres undefined)	-9.0%	11.9%	.	.	.
CCCC(=O)Nc1sc(C(=O)Nc2cccc(N)c2)c(C)c1C(=O)OC	13.5µM*	.	3.16µM*	0.891µM*	2.2%
Cc1ccc(CNC(=O)C(=O)NCC(c2ccc3c(c2)OCO3)N2CCOCC2)cc1 (centres undefined)	2.6%	.	.	.	.
COC(=O)CNC(=O)[C@@]1(Cc2ccccc2)C=C[C@@H](C)N1C(=O)c1ccccc1	.	12.6µM*	.	.	-2.9%
Cc1cc(C)n(-c2nc(-c3ccccc3)cs2)n1	9.53µM*	22.9%	26.3%	?	-3.9%
COc1ccc(NC(=O)c2cc(-c3ccc(OC)c(OC)c3)on2)cc1OC	0.1%	3.3%	-0.9%	10.9%	0.1%
O=C(c1ccc2ccccc2c1)N1CCN(Cc2ccccc2)CC1	21.3µM*	.	?	22.4%	.
COc1cc(/C=N\n2cnnc2)ccc1OCC(=O)Nc1ccc(C)cc1	4.3%	-13.1%	-3.0%	3.1%	-3.2%
CCOc1cccc2cc(S(=O)(=O)c3ccccc3F)c(=O)oc12	-0.2%	-2.9%	.	.	.
Cc1c(/C=N\NC(=O)c2c[nH]c3ccccc23)cnn1C	12µM*	27.1%	1.9%	13.8%	-2.1%
Cc1ccc(NC(c2cccc(Cl)c2)c2nnc(-c3ccccc3)o2)cc1F (centres undefined)	-2.0%	-4.3%	.	.	.
CC(=O)Nc1ccc(-c2csc(NC(=O)C3=COCCO3)n2)cc1	-16.6%	.	29.5%	?	.
COc1ccc(-c2cc(C(=O)Nc3cccnc3)c3ccccc3n2)cc1OC	10.7µM*	.	0.0%	-0.1%	.
Cc1nc(Nc2ccccc2)sc1C(=O)c1ccc(F)cc1	19µM*	.	?	?	.
O=C1/C(=C/c2ccncc2)CCC/C1=C\c1ccncc1	-0.1%	-105.5%	-40.2%	-32.2%	0.6%
COc1ccc(OC)c(NC(=O)c2ccc(Cl)cc2)c1	?	-1.6%	1.2%	2.8%	-2.1%
CC(C)(C)c1cc(Br)ccc1OCC(=O)Nc1ncn[nH]1	0.3%	-23.3%	-4.4%	-3.7%	13.3%
CSc1ccc(/C=N/N2CCN(Cc3ccc(Cl)cc3)CC2)cc1	-3.9%	-39.1%	-3.7%	-3.8%	0.6%
COCCC(=O)N1CCc2ccc(NC(=O)c3ccc(C(F)(F)F)cc3)cc2C1	13.5µM*	.	-7.3%	-14.9%	.
CCOC(=O)C1CCN(c2c(C(=O)c3ccc(OCC)cc3)cnc3ccc(OC)cc23)CC1	-11.0%	-12.4%	.	.	.
O=C(O)c1cccc(COc2ccc(CO)cc2Cl)c1	0.0213µM*	0.0398µM*	1.26µM*	1.26µM*	-15.8%
COc1ccc(CNC(=O)C2CCCCN2S(=O)(=O)c2ccc(F)cc2)cc1 (centres undefined)	-3.1%	.	.	.	.
SMILES	FLuc counter	SMN2 splice up	NPC1 promoter act	Rab9 prom act	Luc counter
COc1ccccc1CNC(=O)CCCCn1c(=O)c2ccccc2n(Cc2c(C)cc(C)cc2C)c1=O	1.6%	-9.8%	.	.	.
O=C(Nc1ccc(CN2CCOCC2)cc1)c1cccs1	12µM*	12.6µM*	?	3.16µM*	-3.0%
Cc1cc2nc(N3C(=O)CNC3=S)sc2cc1C	0.536µM*	3.98µM*	0.447µM*	0.447µM*	-5.7%
Cc1ccc(/C=N/Nc2ccc3ccccc3n2)o1	0.477µM*	1.12µM*	0.708µM*	0.126µM*	?
CCCc1ccc(C2Sc3ccccc3NC3=C2C(=O)c2ccccc23)cc1 (centres undefined)	-3.3%	-18.1%	.	.	.
COc1cccc(OCc2nc3ccccc3n2C)c1	10.7µM*	15.8µM*	.	.	.
COc1cccc(NC(=O)Cn2c(=O)n(Cc3ccc(F)cc3)c(=O)c3sc4ccccc4c32)c1	-2.4%	-15.1%	.	.	.
O=C(CCCN1CCC(C(=O)c2ccc(F)cc2)CC1)c1ccc(F)cc1	1.8%	.	-1.0%	-0.4%	.
Nc1nnc(-c2ccc(F)cc2)s1	?	6.4%	-1.7%	4.9%	-2.3%
CCc1ccc(NS(=O)(=O)c2ccc3oc(=O)c4ncn(CC)c4c3c2)cc1	-17.5%	-2.2%	.	.	.
O=C(Nc1ccc(NC(=O)C2CCCCC2)nc1)c1ccccn1	16.9µM*	22.4µM*	?	3.55µM*	-29.6%
O=C(COc1ccc(Cl)cc1Cl)c1ccc[nH]1	16.9µM*	.	?	?	.
Cc1nc2ccccn2c1C(=O)N/N=C/c1ccc(CNC(=O)C(=O)Nc2ccccc2)o1	19µM*	?	-4.6%	2.1%	-3.3%
O=C(CSc1nnc(-c2ccccc2Cl)o1)N1CCCC1	15.1µM*	.	?	?	.
Cc1ccc(CNC(=O)CCn2cnc3ccccc3c2=O)cc1	4.4%	.	.	.	.
Cc1ccc(NC(=S)N2CCC(c3ccccc3)C2)c(Cl)c1 (centres undefined)	1.51µM*	11.2µM*	0.501µM*	0.282µM*	-0.7%
Cc1ccccc1Nc1c(-c2ccncc2)nc2ccc(Cl)cn12	-4.5%	10µM*	-6.8%	12.2%	-2.1%
COc1ccc2c(c1)C(=O)[C@@H](OC(=O)NC1CCCC1)[C@H](c1ccc(OC)c(Br)c1)O2	.	1.6%	.	.	1.4%
CCOC(=O)Cc1csc(NC(=O)Nc2cccc(Cl)c2)n1	5.36µM*	-40.1%	0.0%	-3.1%	0.2%
COc1ccccc1C(=O)NNC(=O)c1cccc(C)c1	12µM*	.	?	?	.
COc1ccc(CCCC(=O)N/N=C/c2cccc(OC)c2O)cc1C	16.9µM*	-90.2%	-8.2%	-25.3%	-1.1%
O=C(Nc1ccc2c(c1)OCO2)c1ccc(Br)s1	3.38µM*	12.6µM*	1.78µM*	1.58µM*	-1.5%
COc1cc(OC)cc(C(=O)O/N=C(\N)c2ccccn2)c1	6.75µM*	.	0.891µM*	0.631µM*	.
O=C1NC(=Nc2ccccc2)S/C1=C\c1cccs1	12µM*	.	3.16µM*	3.16µM*	.
Cc1nnc(SCC(=O)Nc2ccc(-c3nc4ccccc4s3)cc2)s1	0.269µM*	1.26µM*	0.794µM*	0.355µM*	-19.9%
SMILES	FLuc counter	SMN2 splice up	NPC1 promoter act	Rab9 prom act	Luc counter
Oc1[nH]c(=S)sc1C=C1N=c2ccccc2=N1	6.01µM*	.	?	26.9%	.
CC1CCN(C(=O)c2cc(-c3ccco3)on2)CC1	13.5µM*	.	1.78µM*	2.82µM*	.
CCc1ccc2oc(C(=O)NCc3ccccc3)cc(=O)c2c1	-2.4%	-0.2%	.	.	.
N[C@@]1(C(=O)O)CN[C@@H](C(=O)O)C1	.	-6.9%	.	.	.
COc1ccc(NC(=O)CSC2CCCCC2)cc1	12µM*	15.7%	3.16µM*	3.55µM*	2.4%
Nc1c(C(=O)Nc2ccc(C(=O)O)cc2)sc2nc3c(cc12)CCCC3	0.19µM*	?	.	.	.
COc1ccc(/C(=N/Nc2ncnc3ccccc23)C(=O)O)cc1	?	.	2.3%	1.3%	.
CCOc1ccc(C(=O)Nc2ccc(C(=O)OCc3cc(=O)n4nc(CC)sc4n3)cc2)cc1	-7.6%	.	.	.	.

Screens deposited in PubChem BioAssay by National Center for Advancing Translational Sciences (NCATS).
